# Source: PubChem BioAssay (EPA / NIEHS)
# Values joined by “and” are separate entries in the source; they are usually repeats but may differ in a detail not shown here. Equal values may be shown once. Some structures have more than one record in an assay (separate samples or runs), and their calls can disagree. Active and inactive are the calls of the source. The calls were made as follows: active = hit-call score of the fitted dose curve at least 0.9, where 1 is the maximum; inactive = score below 0.9.
# Read-out: Monocyte Chemoattractant Protein-1 (MCP1), CCL2 (gene 6347)
# Assay: BSK_3C_MCP1: BioMAP Diversity Plus: 3C Assay for Monocyte Chemoattractant Protein-1 (MCP1) Biomarker Activity (AID 2283017)
# Conditions: primary human endothelial cells (HUVEC); actives raise or lower the signal
# Description: BSK_3C is a cell-based, multiplexed-readout assay that uses umbilical vein endothelium, a human vascular primary cell, with measurements taken at 24 hours after chemical dosing in a 96-well plate.BSK_3C_MCP1 is an assay component measured in the BSK_3C assay. It measures MCP-1 antibody related to regulation of gene expression using ELISA technology.Data from the assay component BSK_3C_MCP1 was analyzed into 1 assay endpoint. This assay endpoint, BSK_3C_MCP1, was analyzed with bidirectional fitting relative to DMSO as the negative control and baseline of activity. Using a type of binding reporter, gain or loss-of-signal activity can be used to understand changes in the signaling as they relate to the gene CCL2. Furthermore, this assay endpoint can be referred to as a primary readout, because this assay has produced multiple assay endpoints where this one serves a signaling function. To generalize the intended target to other relatable targets, this assay endpoint is annotated to the cytokine intended target family, where the subfamily is chemotactic factor.
# The levels of cell surface (or secreted, indicated by the prefix "s") biomarker endpoints were measured by ELISA. Overt cytotoxicity to cells in confluent adherent cultures (all systems other than the BT system) was assessed by measuring total protein levels using sulforhodamine B (SRB) staining in parallel cultures at the time of biomarker measurements, indicated as SRB endpoints. For proliferation assays for adherent cell types, individual cell types are cultured at sub-confluence and relative cell numbers quantified by SRB staining at time points optimized for each system (48 h: 3C and CASM3C systems; 72 h: BT and HDF3CGF systems; 96 h: SAg system). SRB was performed by staining cells with 0.1% SRB after fixation with 10% TCA and reading wells at 560 nm.Viability and proliferation of PBMC (T cells) was quantified by Alamar Blue reduction for the SAg and BT systems. For PBMC viability (referred to as PBMC Cytotoxicity within the assay endpoint names), cells were plated (75,000/well in a 96-well plate) and then chemical samples added for 1 h before addition of activators, SEB and TSST-1 (20 ng/mL final concentration each). Cells were incubated for 90 h. Then, Alamar Blue (20 uL/well) (Invitrogen, Cat DAL1100) was added for 6 h, and the plates were read with a fluorescence microplate reader at 546/580 nm (excitation/emission). For PBMC proliferation, cells were plated and activated as above but incubated for only 16 h prior to addition of Alamar Blue. Plates were read after 6 h.
SMILES,outcome,AC50
CCCCCCCCC(=O)O,inactive,–
C#C[C@]1(O)CC[C@H]2[C@@H]3CCC4=CC(=O)CC[C@@H]4[C@H]3CC[C@@]21C,–,6.01 µM (active)
CN1CCC[C@H]1c1cccnc1,inactive,–
CCCCC(CC)COC(=O)CCCCC(=O)OCc1ccccc1 (stereo not given),inactive,–
CCc1nn(C2CCCCC2)c2cc(C3(C#N)CCC(C(=O)O)CC3)ccc12 (stereo not given),–,10.6 µM (active)
OCCC(F)(F)C(F)(F)C(F)(F)C(F)(F)C(F)(F)C(F)(F)F,inactive,49.8 µM (active)
OC1CCC(C2CCCCC2)CC1 (stereo not given),inactive,–
CC[C@H](c1ccc(O)cc1)[C@@H](CC)c1ccc(O)cc1,–,32.1 µM (active)
CC#C[C@]1(O)CC[C@H]2[C@@H]3CCC4=CC(=O)CCC4=C3[C@@H](c3ccc(N(C)C)cc3)C[C@@]21C,–,36.3 µM (active)
CCN(CC)CCNc1ccc(CNC=O)c2sc3ccc(OC)cc3c(=O)c12,–,19.4 µM (active)
NCC(F)(F)C(F)(F)C(F)(F)C(F)(F)C(F)(F)C(F)(F)C(F)(F)F,inactive,–
CC(C)(C)c1cc(C(C)(C)C)c(O)c(C(C)(C)C)c1,inactive,–
CCOC(=O)CC(O)(CC(=O)OCC)C(=O)OCC,inactive,–
CC1=C(/C=C/C(C)=C/C=C/C(C)=C/C(=O)O)C(C)(C)CCC1,inactive,–
CC(C)(C)c1ccc(O)c(C(C)(C)C)c1,–,11.7 µM (active)
CC(O)CO (stereo not given),inactive,–
CCCCCCCCCCCCCC[N+](C)(C)C,–,2.17 µM (active)
CCCCC(CC)COC(=O)CCCCC(=O)OCC(CC)CCCC (stereo not given),inactive,–
CCCCCCCCOC(=O)CCCCCCCCC(=O)OCCCCCCCC,inactive,–

SMILES,outcome,AC50
Oc1cccc(O)c1,inactive,–
CCCCCCCCCCCCCCCS(=O)(=O)Oc1ccccc1,inactive,–
OCCC(F)(F)C(F)(F)C(F)(F)C(F)(F)C(F)(F)C(F)(F)C(F)(F)C(F)(F)F,inactive,42.5 µM (active) and 24.3 µM (active)
CCCOC(=O)c1ccc(O)cc1,inactive,–
CC[C@H](C)[C@@H](C(=O)O)n1sc2ccccc2c1=O,inactive,–
C[C@@H]1C[C@H]2[C@@H]3CCC4=CC(=O)C=C[C@]4(C)[C@@]3(F)[C@@H](O)C[C@]2(C)[C@@]1(O)C(=O)COP(=O)(O)O,inactive,–
CC(C)(C)c1cccc(C(C)(C)C)c1O,inactive,–
CCC(C)(C)C1CCC(O)CC1 (stereo not given),inactive,–
CCCCCCCC(=O)O,inactive,–
Cc1cc(C)c(O)c(C)c1,inactive,–
COC(=O)CCCCC(=O)OC,inactive,–
CCCCCCCCCCCCN1CCCC1=O,–,32.7 µM (active)
CCCOc1sc(C(=O)N2CCC(c3cc(CN)ccc3F)CC2)c(C)c1Br,–,7.57 µM (active)
c1ccc2cc3c(ccc4ccccc43)cc2c1,inactive,–
CCC(=C(c1ccc(O)cc1)c1ccc(OCCN(C)C)cc1)c1ccccc1,–,8.6 µM (active)
c1ccc2c(c1)ccc1ccccc12,inactive,–
O=C(O)Cc1cc(I)c(Oc2cc(I)c(O)c(I)c2)c(I)c1,–,25.4 µM (active)
NC(=O)N1C(=O)C(C(=O)c2cc(Cl)cs2)c2cc(F)c(Cl)cc21 (stereo not given),–,5.16 µM (active)
COCC(C)O (stereo not given),inactive,–
